# Measurements: the supplement of paper PMC9694430
# How the values were obtained:
# Experiment in all cases: thermal shift delta Tm vs DMSO control; higher = stronger stabilization (binding)
# Conditions in all cases: 12.5 µM; protein concentration 2 µM
# LOC_OS02G45750-cb003 = tested on: LOC_OS02G45750-cb003
# Summary of the method: (§1)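 Rice kinase domain constructs, made in E. coli and purified, were placed in 96-well plates at 2 μM in 19.5 μl of 100 mM potassium phosphate pH 7.5, 150 mM NaCl, 10% glycerol and 5 × SYPRO Orange, with compound in DMSO. A temperature ramp from 25°C to 95°C at 0.05°C/s was used for differential scanning fluorimetry. The melting temperature shift is a triplicate mean compared with DMSO-only protein, derived from Boltzmann fits.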
# LOC_OS02G54510-cb004 = tested on: LOC_OS02G54510-cb004
# Summary of the method: as §1
# LOC_OS03G04050-cb001 = tested on: LOC_OS03G04050-cb001
# Summary of the method: as §1
# LOC_OS03G12390-cb001 = tested on: LOC_OS03G12390-cb001
# Summary of the method: as §1
# LOC_OS03G27990-cb004 = tested on: LOC_OS03G27990-cb004
# Summary of the method: as §1
# LOC_OS03G50450-cb001 = tested on: LOC_OS03G50450-cb001
# Summary of the method: as §1
# LOC_OS03G50810-cb003 = tested on: LOC_OS03G50810-cb003
# Summary of the method: as §1
# LOC_OS04G35114-cb001 = tested on: LOC_OS04G35114-cb001
# Summary of the method: as §1
# LOC_OS04G38480-cb003 = tested on: T1, LOC_OS04G38480-cb003
# T1 sequence (whole entry): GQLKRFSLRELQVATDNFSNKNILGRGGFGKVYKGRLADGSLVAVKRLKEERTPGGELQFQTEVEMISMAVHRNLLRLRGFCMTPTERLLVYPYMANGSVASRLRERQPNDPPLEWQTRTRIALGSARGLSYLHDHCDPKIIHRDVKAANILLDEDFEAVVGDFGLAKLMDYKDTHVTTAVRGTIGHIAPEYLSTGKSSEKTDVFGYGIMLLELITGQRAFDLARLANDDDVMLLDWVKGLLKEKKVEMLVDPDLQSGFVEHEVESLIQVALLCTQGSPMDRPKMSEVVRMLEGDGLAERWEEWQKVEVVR
# Summary of the method: as §1
# LOC_OS04G41100-cb001 = tested on: T2, LOC_OS04G41100-cb001
# T2 sequence (whole entry): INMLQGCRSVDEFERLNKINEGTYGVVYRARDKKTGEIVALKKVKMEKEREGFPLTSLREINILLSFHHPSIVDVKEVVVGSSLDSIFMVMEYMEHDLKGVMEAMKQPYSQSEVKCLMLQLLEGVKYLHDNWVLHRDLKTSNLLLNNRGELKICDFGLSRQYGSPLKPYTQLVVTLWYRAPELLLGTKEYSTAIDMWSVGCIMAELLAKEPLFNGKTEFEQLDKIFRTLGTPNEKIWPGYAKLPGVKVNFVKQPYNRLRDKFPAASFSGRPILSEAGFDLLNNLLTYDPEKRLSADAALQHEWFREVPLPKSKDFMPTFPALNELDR
# Summary of the method: as §1
# LOC_OS04G57630-cb004 = tested on: LOC_OS04G57630-cb004
# Summary of the method: as §1
# LOC_OS05G07850-cb002 = tested on: LOC_OS05G07850-cb002
# Summary of the method: as §1
# LOC_OS05G16824-cb004 = tested on: LOC_OS05G16824-cb004
# Summary of the method: as §1
# LOC_OS05G28520-cb001 = tested on: LOC_OS05G28520-cb001
# Summary of the method: as §1
# LOC_OS05G30820-cb001 = tested on: LOC_OS05G30820-cb001
# Summary of the method: as §1
# LOC_OS05G43570-cb004 = tested on: LOC_OS05G43570-cb004
# Summary of the method: as §1
# LOC_OS06G16330-cb003 = tested on: LOC_OS06G16330-cb003
# Summary of the method: as §1
# LOC_OS06G22820-cb001 = tested on: T3, LOC_OS06G22820-cb001
# T3 sequence (whole entry): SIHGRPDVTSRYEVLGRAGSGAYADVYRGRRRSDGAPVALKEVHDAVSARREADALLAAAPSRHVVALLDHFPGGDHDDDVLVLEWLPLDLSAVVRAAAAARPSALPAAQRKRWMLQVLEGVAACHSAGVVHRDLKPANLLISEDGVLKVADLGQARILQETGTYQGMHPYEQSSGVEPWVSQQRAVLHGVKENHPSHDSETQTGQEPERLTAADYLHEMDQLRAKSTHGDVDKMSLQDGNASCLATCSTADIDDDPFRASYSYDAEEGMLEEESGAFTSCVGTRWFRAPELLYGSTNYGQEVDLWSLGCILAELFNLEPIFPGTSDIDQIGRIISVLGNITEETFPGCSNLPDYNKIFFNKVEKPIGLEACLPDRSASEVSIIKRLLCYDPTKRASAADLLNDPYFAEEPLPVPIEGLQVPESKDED
# Summary of the method: as §1
# LOC_OS07G06570-cb004 = tested on: LOC_OS07G06570-cb004
# Summary of the method: as §1
# LOC_OS07G07230-cb001 = tested on: LOC_OS07G07230-cb001
# Summary of the method: as §1
# 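Further: purified Escherichia coli-expressed rice kinase domain construct.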
# LOC_OS06G16330-cb003, sequence (as listed by the source): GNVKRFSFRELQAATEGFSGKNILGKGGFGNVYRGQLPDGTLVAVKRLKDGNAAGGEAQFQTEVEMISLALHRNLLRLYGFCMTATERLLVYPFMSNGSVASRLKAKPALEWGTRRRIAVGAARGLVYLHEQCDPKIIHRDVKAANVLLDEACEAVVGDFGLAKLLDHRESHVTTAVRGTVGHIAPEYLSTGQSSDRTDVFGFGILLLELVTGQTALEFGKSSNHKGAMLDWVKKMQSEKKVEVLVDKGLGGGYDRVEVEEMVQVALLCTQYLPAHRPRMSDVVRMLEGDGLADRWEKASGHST
Compound,thermal shift delta Tm (LOC_OS02G45750-cb003),thermal shift delta Tm (LOC_OS02G54510-cb004),thermal shift delta Tm (LOC_OS03G04050-cb001),thermal shift delta Tm (LOC_OS03G12390-cb001),thermal shift delta Tm (LOC_OS03G27990-cb004),thermal shift delta Tm (LOC_OS03G50450-cb001),thermal shift delta Tm (LOC_OS03G50810-cb003),thermal shift delta Tm (LOC_OS04G35114-cb001),thermal shift delta Tm (LOC_OS04G38480-cb003),thermal shift delta Tm (LOC_OS04G41100-cb001),thermal shift delta Tm (LOC_OS04G57630-cb004),thermal shift delta Tm (LOC_OS05G07850-cb002),thermal shift delta Tm (LOC_OS05G16824-cb004),thermal shift delta Tm (LOC_OS05G28520-cb001),thermal shift delta Tm (LOC_OS05G30820-cb001),thermal shift delta Tm (LOC_OS05G43570-cb004),thermal shift delta Tm (LOC_OS06G16330-cb003),thermal shift delta Tm (LOC_OS06G22820-cb001),thermal shift delta Tm (LOC_OS07G06570-cb004),thermal shift delta Tm (LOC_OS07G07230-cb001)
COc1ccc(/C=C/C(=O)C2(C(=O)/C=C/c3ccc(OC)c(OC)c3)CCCCC2)cc1OC,1.45 °C,0.31 °C,0.85 °C,-0.65 °C,0.61 °C,0.8 °C,-0.01 °C,0.96 °C,0.14 °C,0.5 °C,-0.06 °C,0.62 °C,-3.56 °C,0.12 °C,0.75 °C,0.25 °C,-0.37 °C,0.49 °C,2.62 °C,0.7 °C
COc1nccc(-c2c(-c3ccc(F)cc3)ncn2C2CCC(O)CC2)n1 (stereo unspecified),0.57 °C,-0.06 °C,0.08 °C,0.08 °C,0.19 °C,0.52 °C,0.48 °C,0.56 °C,1.13 °C,0.51 °C,0.18 °C,-0.01 °C,1.52 °C,0.58 °C,0.26 °C,0.65 °C,0.57 °C,0.43 °C,0.69 °C,-0.08 °C
Cc1ccc(C(=O)Nc2ccc(CN3CCN(C)CC3)c(C(F)(F)F)c2)cc1C#Cc1cnc2[nH]ncc2c1 [GZD824 Dimesylate],10.6 °C,,0.96 °C,3.54 °C,1.61 °C,1.08 °C,6.3 °C,1.99 °C,1.28 °C,2.67 °C,6.01 °C,13.9 °C,2.52 °C,0.74 °C,2.1 °C,1.6 °C,5.01 °C,0.3 °C,0.65 °C,1.45 °C
CCn1cc(-c2ccnc3[nH]c(-c4cccc(CN(C)C)c4)cc23)c(-c2ccc(NC(=O)N(C)C)cc2)n1,2.5 °C,0.45 °C,0.74 °C,0.47 °C,0.5 °C,0.98 °C,1.14 °C,1.02 °C,1.93 °C,1.22 °C,1.27 °C,8.63 °C,0.47 °C,0.42 °C,0.52 °C,0.64 °C,4.22 °C,0.71 °C,1.35 °C,0.42 °C
CCCCCCCCCCCCCCCCCCOP(=O)([O-])OC1CC[N+](C)(C)CC1 [Perifosine (KRX-0401)],-1.3 °C,-1.77 °C,-3.06 °C,-3.5 °C,-2.47 °C,-2.45 °C,-1.54 °C,-3.56 °C,-0.3 °C,-0.69 °C,-0.56 °C,-0.07 °C,,-1.23 °C,-0.15 °C,-0.61 °C,,0.39 °C,-2.82 °C,-2.65 °C
CCn1c(=O)c(-c2ccc(-c3cncs3)cc2Cl)cc2cnc(Nc3ccc(N4CCN(C)CC4)cc3)nc21,1.17 °C,0.43 °C,0.71 °C,-0.41 °C,0.34 °C,1.1 °C,0.27 °C,0.85 °C,0.15 °C,0.58 °C,0.31 °C,1.19 °C,0.07 °C,0.25 °C,0.51 °C,0.24 °C,-0.19 °C,0.67 °C,0.84 °C,0.19 °C
Cc1cc(O)c2c(c1)C(=O)c1cccc(O)c1C2=O [Chrysophanic Acid],0.14 °C,-1.28 °C,-0.08 °C,-1.54 °C,0.02 °C,0.03 °C,-0.82 °C,0.09 °C,-1.19 °C,0.06 °C,-0.6 °C,1.45 °C,,0.74 °C,0.15 °C,-0.12 °C,-0.34 °C,-0.85 °C,1.81 °C,-0.41 °C
CCCCNc1ncc2c(-c3ccc(CN4CCN(C)CC4)cc3)cn([C@H]3CC[C@H](O)CC3)c2n1,18.4 °C,0.6 °C,0.12 °C,8.3 °C,10.8 °C,6.64 °C,10.5 °C,12.3 °C,4.63 °C,0.42 °C,6.55 °C,11.9 °C,15.5 °C,0.68 °C,1.96 °C,0.44 °C,13.5 °C,0.17 °C,0.92 °C,-0.01 °C
COc1ccc(S(=O)(=O)N(CCO)c2ccccc2CN(C)C/C=C/c2ccc(Cl)cc2)cc1 [KN-93 Phosphate],0.73 °C,-0.27 °C,0.31 °C,-0.19 °C,0.2 °C,0.48 °C,0.29 °C,0.92 °C,1.75 °C,0.58 °C,0.49 °C,0.97 °C,1.97 °C,0.31 °C,0.17 °C,0.27 °C,-0.14 °C,0.35 °C,1.18 °C,0.21 °C
CCN1C(=O)CNc2ncc(-c3ccc(-c4nc[nH]n4)nc3C)nc21,1.71 °C,-0.29 °C,-0.03 °C,-0.17 °C,-0.12 °C,-0.24 °C,-0.05 °C,0.7 °C,0.95 °C,-0.13 °C,-0.18 °C,0.15 °C,-3.58 °C,0.29 °C,0.42 °C,-0.33 °C,-0.44 °C,0.23 °C,0.95 °C,0.66 °C
COc1cc2nccc(Oc3ccc(NC(=O)NC4CC4)c(Cl)c3)c2cc1C(N)=O [Lenvatinib (E7080)],0.65 °C,0.49 °C,0.79 °C,-0.1 °C,0.31 °C,0.39 °C,0.26 °C,1.09 °C,0.48 °C,0.18 °C,1.31 °C,3.32 °C,-2.91 °C,0.18 °C,0.7 °C,0.32 °C,1.75 °C,0.98 °C,0.84 °C,0.35 °C
